Source: PubChem (National Center for Advancing Translational Sciences (NCATS))
Giardia FBPA inh = inhibitors of Giardia lamblia fructose-1,6-bisphosphate aldolase | A8B2U2 | purified Giardia FBPA | Potency, µM (series often up to 59.6 µM), inactives show top-dose activity, negative = inhibition, hits mostly inhibitors | 290,000 tested, 0.71% active; further: potency means the concentration at half of the fitted maximal effect; nearly all actives have a fitted effect of over 55% in size
Target sequence (A8B2U2 whole entry, looked up): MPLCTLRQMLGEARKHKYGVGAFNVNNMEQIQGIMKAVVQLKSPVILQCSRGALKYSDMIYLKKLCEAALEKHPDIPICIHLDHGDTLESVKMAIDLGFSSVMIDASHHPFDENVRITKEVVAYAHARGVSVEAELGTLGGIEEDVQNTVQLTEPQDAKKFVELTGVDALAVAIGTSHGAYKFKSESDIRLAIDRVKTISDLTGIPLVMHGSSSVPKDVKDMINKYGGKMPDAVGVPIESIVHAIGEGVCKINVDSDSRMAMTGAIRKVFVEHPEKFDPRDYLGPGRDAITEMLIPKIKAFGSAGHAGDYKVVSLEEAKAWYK
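Giardia FBPA (40 nM reagent) was preincubated 10 min at RT with compound (up to 57.5 uM final), then substrate plus GAPDH/TPI/NAD/arsenate coupling system with diaphorase/resazurin was added; resorufin fluorescence (525/598 nm) was read after 20 min.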
HCMV inh = human cytomegalovirus inhibition | HFF cells, HCMV-luciferase reporter, 72 h; stronger effect = lower value | activity change, negative = inhibition, % at 57.5 µM | 410,000 tested, 4.5% active; in the data active means activity change below about -60%; inconclusive means no clear call, values can overlap the other calls; inactive means above about -39%
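Two compound doses tested in HFFs infected with HCMV-luciferase, MOI 1 PFU/cell, 72 h at 37C. Lysate luminescence read with OneGlo; data normalized against buffer-only and 10uM Salinomycin inhibitor controls.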
Sm TGR block = inhibitors of Schistosoma mansoni thioredoxin glutathione reductase | Q962Y6 | AID 485364 | purified TGR, DTNB reduction, TNB absorbance 405 nm | Potency, µM (titrated, usually from 114 µM), without a hit: at the top dose activity change, negative = inhibition, actives largely listed as inhibitors | 360,000 tested, 3% active; further: potency means the concentration at half of the fitted maximal effect; nearly all actives have a fitted effect of over 60% in size
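TGR 20 nM + NADPH 100 uM (dispensed conc.), cpd preinc 15 min RT; start with NADPH (500 uM addition) then DTNB (15 mM addition). Kinetic TNB absorbance, 405 nm filter. Four-parameter Hill fit across titration.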
Pf growth 96h = P. falciparum growth inhibition at 96 hours | AID 504834 | P. falciparum luciferase reporter growth, 96 h | 320,000 tested, 6.9% active | Potency, µM (titrated, usually from 28.7 µM), inactives show at the highest dose activity change, negative = inhibition, hits mostly inhibitors; further: potency means the concentration at half of the fitted maximal effect
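Readout is luminescence from an integrated firefly luciferase in P. falciparum. Red cells, 2% hematocrit and 0.05% parasitemia final, were cultured with compound through two parasite generations (96 hours) at 37 C, 5% CO2.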
Pf growth 48h = inhibits P. falciparum growth in the first generation, 48 h. P. falciparum luciferase growth in erythrocytes, 48 h. Potency, µM (titrated, usually from 28.7 µM), for inactives: top-dose activity change, negative = inhibition, most hits filed as inhibitors. 310,000 tested, 5.9% active. AID 504832; further: potency means the concentration at half of the fitted maximal effect
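Erythrocytes infected with P. falciparum carrying an integrated firefly luciferase reporter (2% hematocrit, 0.1% parasitemia final) were exposed to compounds in RPMI 1640 with 0.5% Albumax at 37 C, 5% CO2. Growth inhibition was scored as reduced luminescence.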
* = called active by the depositor; ? = inconclusive; · = no result shown; [ ] = another dose, or the depositor's remark. Compounds with a hit are over-represented: about 14% of the library has one in this group of screens. Unless noted, the call rests on the fitted dose curve; in most records, active means well fitted curve in the direction sought with a large enough effect; inconclusive means small, poorly fitted or top-dose-only effect, or another doubt; inactive means no such curve, though single readings can be large; an effect the other way counts as inactive or inconclusive. On the % scale 0 is the no-effect control and ±100 the full control effect.

SMILES | Giardia FBPA inh | HCMV inh | Sm TGR block | Pf growth 96h | Pf growth 48h
NS(=O)(=O)c1ccc(S(=O)(=O)N(Cc2ccccc2F)CC2CCCO2)cc1 (stereo not drawn) | 0% | 18 | 0% | 13µM* | ?
CN(Cc1nccn1C)C(=O)c1cc(COc2ccc3ncccc3c2)on1 | -1% | -31 | -17% | 11% | -10%
CC(=O)Oc1c(Br)cc(N(C(C)=O)S(=O)(=O)c2ccccc2)c2ccccc12 | 28µM* | -27 | 3.5µM* | ? | 3.3µM*
COc1ccc(NC(=S)N2CCCC(c3nc4ccc(C)cc4[nH]3)C2)c(OC)c1 (stereo not drawn) | -7% | -87* | 7% | -30% | -5%
O=C(NNC(=O)c1ccccc1OCc1ccc(F)cc1)c1ccccc1O | · | -95* | -11% | 8.3µM* | ?
O=C(C1CCN(S(=O)(=O)N2CCC3(CC2)OCCO3)CC1)N1CCN(Cc2ccccc2)CC1 | 1% | 9 | 5% | ? | 51%
Cc1onc(C(=O)NCCc2ccccc2)c1[N+](=O)[O-] | -4% | 14 | ? | 22% | 14%[0.00184 µM]
O=C1c2ccccc2/C(=C\c2ccc(O[C@@H]3CCCCO3)cc2)N1c1ccccc1 | · | -32 | · | · | ·
CSC1CCCCC1(O)CSc1nc2c(cc1C#N)CCCC2 (stereo not drawn) | 4% | ? | 5% | 55% | 9.3µM*
COc1cc(/C=C/c2c([N+](=O)[O-])c(=O)n(C)c(=O)n2C)cc(OC)c1OC | 2% | -67* | 4% | ? | ·
CNC(=O)[C@H](C)[C@H]1C[C@]1(C)[C@H](NC(=O)OCc1ccccc1)c1ccccc1 | 2% | · | · | · | ·
CC[C@@H](C)C(NC(=O)OC(C)(C)C)c1cn([C@@H](Cc2ccc(O)cc2)C(=O)N2CCN(C(=O)OC(C)(C)C)CC2)nn1 (stereo partly drawn) | 14% | -30 | 23% | 8.3µM* | 11%
C=CCOC(=O)C1=C[C@H](c2coc3ccccc3c2=O)C[C@H](OCCCCO)O1 | · | 10 | · | · | ·
CCc1cccc(CC)c1NC(=O)c1cccc(NC(=O)c2ccccc2)c1 | 6% | -67* | 3% | ? | ·
O=C(C=Cc1ccccn1)c1ccccc1O | · | -80* | · | · | ·
COc1ccc(C(=O)CN2CCN(c3cc(C)nc4ccccc34)CC2)cc1 | -4% | -61* | 20µM* | ? | ?
Cc1ccc(S(=O)(=O)n2nc(OC(=O)c3ccccc3F)cc2N)cc1 | 1% | -25 | 16µM* | 12µM* | 10%
CCc1ccc(CN(Cc2ccco2)C(=O)c2cc(-c3ccc(C)c(F)c3)on2)cc1 | · | 61 | -6% | · | ·
N#Cc1ccccc1S(=O)(=O)N1CCN(C(=O)CN2CCCC2c2cccs2)CC1 (stereo not drawn) | · | -7 | -33% | 4.7µM* | 9.3µM*
CC(=O)Nc1nc2ccccc2n1Cc1ccc(Cl)cc1 | -25% | 0 | 9% | ? | 2.9µM*
CC1CCCCC1NC(=S)Nc1ccc(SC(F)F)cc1 (stereo not drawn) | 0% | -100* | -3% | · | -77%
O=C1CC(N2CCN(c3ccccc3Cl)CC2)C(=O)N1c1cccc(F)c1 (stereo not drawn) | 3% | 46 | 40µM* | ? | 13%
CCCc1nc2nc(C)c(NS(=O)(=O)c3ccc([N+](=O)[O-])cc3)c(=O)n2[nH]1 | -22% | -34 | -6% | 2% | 29%
Cc1cccn2c(CNCC3(c4ccccc4)CCCC3)c(C(=O)N3CCOCC3)nc12 | 4% | -101* | -6% | -15% | ?
COCC(=O)N1CCC2(CC1)CCN(c1ccc(-c3ccccc3)cc1)CC2 | 11% | · | · | · | ·
SMILES | Giardia FBPA inh | HCMV inh | Sm TGR block | Pf growth 96h | Pf growth 48h
CCOC(=O)COn1c(-n2nc(C)cc2C)nc2ccccc2c1=O | 11% | -27 | 13% | 1.5µM* | 3.7µM*
CCCC[n+]1c(C)sc2ccc(C)cc21 | -3% | 0 | -1% | 4.7µM* | -6%
Cc1ccc(C(C)NC(=O)C23CC4CC(CC(C4)C2)C3)cc1 (stereo not drawn) | 4% | -13 | 26% | 0.59µM* | -33%[1.15 µM]
CCc1ccc(CNC(=O)C2CCN(S(=O)(=O)N3CCCCC3)CC2)cc1 | · | 2 | · | · | ·
CCCC(=O)Nc1nc(C)c(-c2csc(Nc3cc(OC)ccc3OC)n2)s1 | -10% | -24 | -24% | ? | ?
Cc1ccc(N2C(=O)C(Cl)=C(N3CCN(C)CC3)C2=O)c(C)c1 | 0% | -20 | ? | 2.6µM* | ?
COc1cccc(OC)c1C(=O)Nc1ccc2c(c1)OCCO2 | 2% | -79* | 2% | 15% | 21%
COc1ccc(CCN2C(=O)CC(C(C)c3ccccc3)C2=O)cc1OC (stereo not drawn) | 2% | -22 | -7% | 52%[1.15 µM] | ?
COc1cc2ccccc2cc1C(=O)OCC(=O)N(CC(C)C)c1c(N)n(Cc2ccccc2)c(=O)[nH]c1=O | · | -32 | -4% | ? | 10µM*
COc1ccccc1CN1C[C@@H]2C[C@@H](c3[nH]c4c(C)cccc4c3C)N3CCC[C@@]23C1=O | -10% | 6 | -14% | 12µM* | 6.6µM*
CCOc1ccc(OCCOCCN2CCOCC2)cc1 | -24% | 14 | 0% | 26% | ·
Fc1ccc(CNC(=S)Nc2cccc(C(F)(F)F)c2)cc1 | 2% | -36 | -14% | 30% | ?
CCOC(=O)c1cc(-c2ccccc2)n(CCC(=O)Nc2ccc(C(F)(F)F)cc2)c1C | · | -98* | 7% | · | ·
CC(C)(C)Nc1c2ccccc2nc2ccccc12 | -8% | -27 | -22% | 8% | ?
COCCCn1cc(CN2CC(N3CCN(Cc4cccc(C)c4)CC3)CS2(=O)=O)nn1 (stereo not drawn) | · | -26 | · | · | ·
CCCn1c2ccccc2c2cnn(CC(=O)NCc3cc(OC)ccc3OC)c(=O)c21 | · | -5 | 1% | · | ·
CCOC(=O)c1ccccc1NC(=O)CSc1cc(C)[nH]c(=O)n1 | · | 4 | 0% | · | ·
COc1cc(CC(=O)N2CCN(S(=O)(=O)c3ccc(C)cc3)CC2)cc(OC)c1OC | · | 0 | · | · | ·
CCN1CCN(C(c2cccs2)C(C)NS(=O)(=O)c2ccc(C)cc2)CC1 (stereo not drawn) | 1% | 3 | 3% | 18% | 4%
c1csc(-c2csc3ncnc(NCCCN4CCOCC4)c23)c1 | 1% | -67* | ? | · | ?
Oc1c(Cl)cc(Cl)cc1C=Nc1cc(C(F)(F)F)ccc1N1CCc2ccccc2C1 | ? | -100* | -22% | -101% | 71%
Cc1cccc(C)c1OCc1cc(C(=O)NCC2COCCO2)no1 (stereo not drawn) | · | 50 | -16% | -5% | 18%
COCCSc1ccccc1C(=O)Nc1nccs1 | 4% | 26 | -9% | · | -2%
